High-throughput results deposited in PubChem BioAssay by National Center for Advancing Translational Sciences (NCATS).
Only some compounds are listed: those with a hit (about 4.7% of all), similar ones and a draw of the others.
TRHR PAM: qHTS for Small Molecule Agonists and Allosteric Enhancers of Human TRH Receptor: Primary Screen for Enhancers. Thyrotropin-releasing hormone receptor (Homo sapiens), P34981. TRHR cells, fluo-8 calcium fluorescence, EC20 TRH enhancement. enhancement, % at 2 µM. 360,000 compounds, 0.66% hits; in the data active means enhancement above about 30%; further: 0% is about no effect
Target sequence (P34981 whole entry, looked up): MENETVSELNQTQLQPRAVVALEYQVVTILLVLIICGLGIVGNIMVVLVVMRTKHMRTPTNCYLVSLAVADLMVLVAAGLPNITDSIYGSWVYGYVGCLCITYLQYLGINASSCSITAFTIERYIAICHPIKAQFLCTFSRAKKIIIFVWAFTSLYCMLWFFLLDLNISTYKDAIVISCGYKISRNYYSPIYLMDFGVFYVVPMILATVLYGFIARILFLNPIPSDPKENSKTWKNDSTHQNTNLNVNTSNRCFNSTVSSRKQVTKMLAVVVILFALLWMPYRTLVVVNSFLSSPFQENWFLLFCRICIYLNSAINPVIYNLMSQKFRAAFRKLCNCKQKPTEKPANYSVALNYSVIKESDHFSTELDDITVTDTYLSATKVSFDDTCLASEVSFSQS
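Enhancer read-out: after compound pinning and an initial kinetic agonist-mode read, an EC20 of TRH (10 nM final) was injected and fluo-8 calcium signal (Ex 480/Em 530) followed at 1 s/cycle for 100 cycles in TRHR-expressing cells.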
D1 potentiator: Potentiators of Human D1 Dopamine Receptor: qHTS; HEK293 TREx D1 cells, calcium flux, dopamine EC20 potentiation; potentiation, % at 10 µM; 360,000 compounds, 0.036% hits; in the data active means potentiation above about 30%; further: 0% is about no effect
D1 ag: Allosteric Agonists of the Human D1 Dopamine Receptor: qHTS | 360,000 compounds, 1% hits | D(1A) dopamine receptor (Homo sapiens), P21728 | HEK293 T-REx D1 cells, calcium flux, agonist mode | activation, % at 2 µM; further: 0% is about no effect
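Tetracycline-induced HEK293 TREx D1 cells, force-coupled to calcium signalling, were dye-loaded with a no-wash calcium kit. Compound was pin-added after a 10 s baseline. Fluorescence was read kinetically at 1 cycle/s for 180 s, with calcium rises flagged as agonism.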
TRHR agonist: qHTS for Small Molecule Agonists and Allosteric Enhancers of Human TRH Receptor: Primary Screen for Agonists. 360,000 compounds, 0.18% hits. TRHR cells, calcium flux fluo-8, FDSS agonist mode. activation, % at 2 µM. AID 493084, 2011; further: 0% is about no effect
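TRHR-expressing cells loaded with fluo-8 calcium dye; 23 nL library compound pin-transferred, kinetic FDSS fluorescence (Ex 480/Em 530) recorded about 180 s for agonist-induced calcium release, before a 10 nM TRH EC20 addition for potentiator mode.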
D1 antag: Antagonist of Human D 1 Dopamine Receptor: qHTS | D(1A) dopamine receptor (Homo sapiens), P21728 | HEK293 TREx D1 cells, calcium flux, dopamine EC80; active compounds read low | activity change, negative = inhibition, % at 10 µM | 360,000 compounds, 3.2% hits; in the data active means activity change below about -30%; further: on the % scale 0 is the no-effect control and ±100 the full control effect
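HEK293 T-REx cells expressing inducible, force-coupled D1 receptor; no-wash Ca dye, 30–90 min RT. Cmpd → 180 s read at 1 Hz → EC80 DA → 180 s read.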
Active calls of the source: *; / = not tested or not shown; ! = a repeat was not active. Unless noted, no stated cut-off is given here; in the data, active means activation above about 30%; inactive means the rest.

SMILES	TRHR PAM	D1 potentiator	D1 ag	TRHR agonist	D1 antag
CCOC(=O)CSC1=N/C(=C\c2cccnc2)C(=O)N1c1ccc(OC)cc1	2.1	-15.1	0.9	1.6	-7.3
Cn1cnc(S(=O)(=O)N2CCC(C(=O)NCc3ccccc3)CC2)c1	1.6	0.9	0.1	-1.4	-1.0
COc1ccc(-c2c3c(nc4sc(C(=O)Nc5cccc(OC)c5)c(N)c24)CC(C)(C)CC3=O)cc1	-1.2	-1.9	4.1	-0.1	3.4
Cc1ccc(NC(=O)CN2C(=O)c3cccnc3Sc3ccccc32)cc1C	32.7*	-4.8	-0.8	-0.5	-9.6
CCCN(CCC)C(=O)c1cc2c(=O)n3cccc(C)c3nc2s1	-7.3	3.3	0.1	-0.8	-60.5*!
O=C(c1cc(COc2c(F)cccc2F)on1)N1CCC(c2ccncc2)CC1	7.5	-1.7	11.7	-1.4	-9.8
CC1Cc2ccccc2N1C(=O)CSc1nc2ccc(NC(=O)COc3ccccc3)cc2s1 (centres undefined)	16.6	-1.7	0.3	0.2	-16.1
Cc1cc(C)c2c(=O)n(CC(=O)Nc3ccc(Br)c(C)c3)sc2n1	2.9	-20.9	17.3	0.9	-49.0*
Cc1cccc(-n2c3c(cc(-c4nc(-c5ccc(Cl)cc5)cs4)c2=O)C(=O)CC(C)(C)C3)c1	20.6	1.6	-0.6	1.6	6.1
CCOC(=O)c1nc(-c2ccccc2)oc1N(C)C	30.1*	-2.9	0.5	-0.4	-11.4
CCn1cc(CNC(=O)c2ccc(OC3CCN(Cc4ccccn4)CC3)cc2)cn1	-1.0	-5.1	1.7	-0.1	0.5
O=C(CSc1ncc2c(n1)-c1cc(Cl)ccc1N(Cc1ccccc1F)S2(=O)=O)Nc1cccc(C(F)(F)F)c1	11.0	-4.2	7.9	1.0	2.7
CCOc1cccc(CN(CC)CC2CCCN(CCc3cccc(OC)c3)C2)c1O (centres undefined)	34.0*	-10.7	4.2	0.5	-17.3
Cc1ccc(C(=O)Nc2ccc(S(=O)(=O)N3CCOCC3)cc2)cc1	19.0	2.2	5.1	-0.7	-6.2
COc1ccc(C(=O)NC(Oc2ccccc2)C(Cl)(Cl)Cl)cc1 (centres undefined)	19.1	-9.6	8.9	-2.7	-80.1*
O=C(C1CCC1)N1CCN(c2cccc(C(F)(F)F)c2)CC1	3.5	-7.2	4.6	-0.4	-54.1*
COc1ccc(C(=O)CCN2CCN(c3ccccc3OC)CC2)cc1	5.6	-11.9	5.4	-1.1	-46.1*
Cc1cc2c(s1)c1cnn(Cc3cccc(C)c3F)c(=O)c1n2C	0.6	-0.9	4.6	1.9	3.9
COC(=O)c1cc(Br)c(=O)n(CCN2CCCC2)c1	-6.5	-8.0	1.5	0.9	-7.1
O=C(NCCc1ccccc1)c1ccc2c(c1)N(Cc1ccccc1Cl)C(=O)c1ccccc1S2	7.7	-4.7	7.6	0.6	-12.2
COc1cccc(N2CN(CCc3ccccc3)CNC2=S)c1	-2.8	-5.8	2.6	-1.0	-30.3*
NS(=O)(=O)c1ccc(NC(=S)NCc2ccc(F)cc2)cc1	-8.0	-0.6	1.2	0.5	4.6
O=C(c1ccc2c(c1)N(Cc1ccc(F)cc1)C(=O)c1ccccc1S2(=O)=O)N1CCCC1	-6.8	-0.6	0.4	0.4	-1.7
CCOc1ccc(NC(=O)CCc2c(C)nc3c(-c4ccccc4)c(C)nn3c2C)cc1	47.8*	-4.5	2.4	0.4	-11.5
O=C1c2cccc3cccc(c23)C(=O)N1c1ccc(O)cc1	2.5	-3.1	3.1	0.3	-1.1
O=C(Nc1cc(Sc2ccccn2)cc([N+](=O)[O-])c1)c1cccc(Cl)c1	17.3	-8.3	22.2	0.1	-35.5*
Cc1cc2c(s1)c1cnn(Cc3cccc(Cl)c3F)c(=O)c1n2C	2.4	6.3	0.6	0.2	11.0
CCOc1ccccc1CNc1ncnc2ccc(-c3c(C)noc3C)cc12	21.7	5.9	2.8	0.5	-1.7
Cc1ccc(NC(=O)C2CCN(C(=O)c3ccccc3C)CC2)cc1	4.1	-0.5	-0.2	-0.2	-44.1*
